Test results: PubChem BioAssay (NCATS)
Records with an inconclusive call do not appear. Active and inactive are the calls of the source. Calls come from the whole dose curve; as a rule, active = well fitted inhibition curve with a large enough effect; inconclusive = small, poorly fitted or top-dose-only effect; inactive = flat fitted curve, though single readings scatter.

tested on: CP335; assay: qHTS profiling for inhibitors of Plasmodium falciparum proliferation (AID 504749); note: nearly all actives have a fitted effect of over 60% in size;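 for activity, negative = inhibition: 0% = DMSO vehicle and full inhibition = artemisinin control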; settings: P. falciparum in erythrocytes, SYBR Green DNA, 72 h; series mostly up to 28.7 µM; activity, negative = inhibition: at the top concentration
How it was run: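 Parasite proliferation within erythrocytes, 72 h exposure. Endpoint: SYBR Green I fluorescence after overnight lysis at room temperature. Controls: 0.29 uM artemisinin, DMSO.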
Potency is the fitted concentration of half-maximal effect.

| SMILES | activity, negative = inhibition | Potency |
| --- | --- | --- |
| O=C(COc1ccc(Cl)cc1)OCCNC12CC3CC(CC(C3)C1)C2 | -4.09% (inactive) | – |
| CCOC(=O)C1=C(C)NC(C)=C(C(=O)OCC)C1c1ccccc1C=CC(=O)OC(C)(C)C | – | 10.7 µM (active) |
| CCCCCCCC(=O)O | 4.96% (inactive) | – |
| CCCCCCOc1ccc(C(=N)N(CCCC)CCCC)c2ccccc12 | – | 8.49 µM (active) |
| O=C(O)CCC(=O)C(=O)O | -1.09% (inactive) | – |
| CC(Cc1ccc(O)c(O)c1)C(C)Cc1ccc(O)c(O)c1 (configuration not stated) | -7.6% (inactive) | – |
| COC(=O)C1=C(C#N)NC(C)=C(C(=O)OC(C)C)C1c1cccc([N+](=O)[O-])c1 (configuration not stated) | – | 8.49 µM (active) |
| NC1C2CN(c3nc4c(cc3F)c(=O)c(C(=O)O)cn4-c3ccc(F)cc3F)CC12 (configuration not stated) | – | 6.01 µM (active) |
| IC(I)I | -1.52% (inactive) | – |
| O=S(=O)(O)c1cc(O)c2c(N=Nc3ccc(Nc4ccccc4)c4c(S(=O)(=O)O)cccc34)cc(S(=O)(=O)O)cc2c1 | -15.6% (inactive) | – |
| NC(=O)c1ncn(C2OC(CO)C(O)C2O)n1 (configuration not stated) | -12.1% (inactive) | – |
| CC[C@@]1(O)C(=O)OCc2c1cc1n(c2=O)Cc2cc3c([N+](=O)[O-])cccc3nc2-1 | – | 4.78 µM (active) |
